Hit rate of the full screen: of about 310,000 compounds, about 14,000 (4.5%) showed an effect of 50% or more. The effect is printed as a negative number. This excerpt belongs to a sample that is enriched for strong results.
target: human ether-à-go-go-related gene (hERG) potassium channel (human, UniProt Q12809); assay: primary screen, population patch clamp on CHO cells stably expressing hERG; higher = less effect of the substance
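Also: peak tail current of the secondary pulse compared with the same well before compound.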

human ether-à-go-go-related gene (hERG) potassium channel, sequence (Q12809 whole entry, looked up): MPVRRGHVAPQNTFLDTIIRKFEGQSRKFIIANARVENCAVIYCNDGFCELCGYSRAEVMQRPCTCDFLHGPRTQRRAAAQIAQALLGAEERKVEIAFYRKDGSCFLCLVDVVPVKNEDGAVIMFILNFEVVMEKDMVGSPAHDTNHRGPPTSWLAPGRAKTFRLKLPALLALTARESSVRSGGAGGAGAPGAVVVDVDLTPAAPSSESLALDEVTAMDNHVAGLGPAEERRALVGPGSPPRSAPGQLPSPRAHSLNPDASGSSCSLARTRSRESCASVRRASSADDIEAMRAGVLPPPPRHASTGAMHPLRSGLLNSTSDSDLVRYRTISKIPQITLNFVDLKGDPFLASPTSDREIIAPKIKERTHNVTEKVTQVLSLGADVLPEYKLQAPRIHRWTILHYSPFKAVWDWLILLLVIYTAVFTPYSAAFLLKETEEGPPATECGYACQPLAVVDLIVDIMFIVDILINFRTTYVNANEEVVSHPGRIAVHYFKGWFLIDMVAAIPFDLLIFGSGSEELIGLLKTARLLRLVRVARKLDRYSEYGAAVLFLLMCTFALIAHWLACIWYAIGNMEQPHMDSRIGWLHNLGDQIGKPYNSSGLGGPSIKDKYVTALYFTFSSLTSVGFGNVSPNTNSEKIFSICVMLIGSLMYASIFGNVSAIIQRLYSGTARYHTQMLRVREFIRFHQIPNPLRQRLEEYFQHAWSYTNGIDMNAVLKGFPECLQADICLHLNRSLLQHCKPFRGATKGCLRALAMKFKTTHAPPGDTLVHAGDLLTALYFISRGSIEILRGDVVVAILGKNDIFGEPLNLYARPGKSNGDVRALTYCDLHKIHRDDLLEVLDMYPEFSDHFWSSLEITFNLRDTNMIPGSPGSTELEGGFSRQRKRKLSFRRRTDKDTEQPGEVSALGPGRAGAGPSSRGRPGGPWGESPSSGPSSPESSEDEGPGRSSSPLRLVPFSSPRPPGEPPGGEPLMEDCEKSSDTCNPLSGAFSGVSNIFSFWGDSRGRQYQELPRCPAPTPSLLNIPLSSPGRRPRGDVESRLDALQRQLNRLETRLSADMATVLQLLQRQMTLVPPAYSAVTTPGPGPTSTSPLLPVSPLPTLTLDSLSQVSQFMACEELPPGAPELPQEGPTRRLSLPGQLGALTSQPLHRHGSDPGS

| Structure (SMILES) | hERG current change (%, negative = inhibition) at 10uM [%] |
| --- | --- |
| CCOC(=O)c1ccccc1NC(=S)N1CCC(N2CCCCC2)CC1 | -33.8 |
| O=C(c1ccc(Oc2ccc(Cl)cc2)c([N+](=O)[O-])c1)N1CCCC1 | -63 |
| Nc1sc(-c2ccccc2)c(Cc2ccccc2)c1C(=O)O | -2.59 |
| O=C(Nc1ccc(F)cc1)N(CCCN1CCOCC1)Cc1cc2cc3c(cc2[nH]c1=O)OCCO3 | -25.1 |
| COC(=O)C1=CO[C@@H](C)[C@H]2CN3CCc4c([nH]c5ccccc45)[C@@H]3C[C@H]12.Cl | -20.2 |
| NC(=O)CN1CCN(c2ccccc2F)CC1 | 4.12 |
| CC(=O)Oc1cc2c(cc1Cl)C(c1cccs1)CC1(CC(C)(C)NC(=S)N1)O2 (stereo not shown) | 9.77 |
| O=C1CN(C(=O)CSc2nc3ccccc3c(=O)n2CCCN2CCOCC2)c2ccccc2N1 | -19.7 |
| Cc1nn(Cc2ccc([N+](=O)[O-])cc2)c(=O)n1N(C)c1ncc(C(F)(F)F)cc1Cl | -3.46 |
| CC(Sc1ccc(Cl)cc1)C(=O)NCC(c1ccco1)N1CCCCC1 (stereo not shown) | -54.1 |
| CCCOc1ccc(-c2c(C(=O)N/N=C/c3ccccc3OCC)nnn2-c2nonc2N)cc1 | 22.7 |
| Br.CC1CCN(Cc2nnnn2-c2cccc([N+](=O)[O-])c2)CC1 | -10.8 |
| O=C(CCCOc1ccc(Cl)cc1)Nc1nncs1 | -28.9 |
| O=C(C[C@H]1C(=O)N(C2CCCCC2)C[C@@H]1Cc1ccccc1)Nc1ccccc1 | -27.4 |
| COc1cc(NC(=O)CN(c2cc(C)cc(C)c2)S(=O)(=O)c2c(C)[nH]c(=O)[nH]c2=O)cc(OC)c1 | -27.8 |
| O=C(CCc1c[nH]c2ccccc12)NC1CC1 | 14.1 |
| O=C(/C=C/c1cccc([N+](=O)[O-])c1)NCCSCc1ccco1 | -29.5 |
| O=C(NCC1CCCO1)c1onc(CSc2ccccc2)c1C(=O)O (stereo not shown) | 10.1 |
| Cc1ccc(NC(=S)N/N=C/c2ccc([N+](=O)[O-])s2)cc1 | -3.04 |
| COc1ccc(N2CCN(Cc3nc(-c4ccccc4)no3)CC2)cc1 | 8.23 |
| CC1CCN(C(=O)c2ccc3c(c2)NC(=O)/C(=C/c2ccccc2)S3)CC1 | 11 |
| COc1cccc(NC(=O)CCC2CCN(C(=O)c3cccc(NC(C)=O)c3)CC2)c1 | -28.4 |
| S=C(NCCN(C1CCCCC1)C1CCCC1)Nc1cccc(Cl)c1 | -71.3 |
| CCc1cc(C(=O)N2CCN(C(=O)c3ccco3)CC2)sc1C | 10.6 |
| CC1CC(C)CN(CCOCCSc2ccc(Cl)cc2)C1.O=C(O)C(=O)O (stereo not shown) | -72.4 |

| Structure (SMILES) | hERG current change (%, negative = inhibition) at 10uM [%] |
| --- | --- |
| COc1ccc2c(c1)c(C(=O)N/N=C/c1cccc(Br)c1)c(C)n2C | -15.9 |
| Cc1ccccc1N1CCN(c2ncnc3scc(-c4cccs4)c23)CC1 | -1.45 |
| Cl.O=C(NCCCN1CCOCC1)c1ccc(Cl)c(S(=O)(=O)N2CCCCCC2)c1 | -50.6 |
| CC(C)N(CCCNC(=O)c1nn(C)c2c1CS(=O)(=O)c1ccccc1-2)Cc1ccccc1 | -34.5 |
| CCN(C(=O)Nc1ccccc1)c1ccccc1 | 4.25 |
| CCN(CC)CCNC(=O)c1cc(-c2cccnc2)nc2ccc(S(=O)(=O)N3CCC(C)CC3)cc12 | -65.1 |
| COc1ccc2cc(S(=O)(=O)Nc3ccccn3)ccc2c1 | 9.87 |
| CCN(C)Cc1c(C(=O)N2CCc3ccccc3C2)nc2ccc(Cl)cn12 | -31.1 |
| O=C(c1cccc(S(=O)(=O)N2CCCCCC2)c1)N1CCN(c2ccccc2F)CC1 | -58 |
| COc1cc(NC(=O)c2ccc3c(c2)OCO3)ccc1NC(=O)c1ccco1 | 10.4 |
| Cc1[nH]c(C)c2c(=O)n(-c3ccccc3)ncc12 | 10.2 |
| CC(C)(O)C#Cc1ccc(CN2CCCC(CO)(Cc3cccc(Cl)c3)C2)cc1 (stereo not shown) | -6.28 |
| COc1ccc(C(CNC(=O)c2cc(C)on2)N(C)C)cc1 (stereo not shown) | 22.1 |
| CCN(CC)S(=O)(=O)c1ccc(Oc2ccccc2OC)cc1 | -65.3 |
| CCCn1c2c(c(=N)c3c1CCC3)CCCC2.I | 6.05 |
| COc1ccc(CCN(C)C2CCCN(C(=O)CCC(F)(F)F)C2)cc1OC (stereo not shown) | -52 |
| CC(C)Cn1c(SCC(=O)N(C)C2CCS(=O)(=O)C2)nc2cc(Cl)ccc2c1=O (stereo not shown) | -31.5 |
| C/C=C/c1ccc(OCCOCCOc2cccc3cccnc23)c(OC)c1 | -50.5 |
| CCSc1ccc2nnc(-c3ccc(F)cc3)n2n1 | -55.6 |
| Oc1ccccc1-c1nc(NCC2CCCO2)c2ccccc2n1 (stereo not shown) | 19 |
| NC(=O)c1ccsc1NC(=O)COC(=O)c1cnccn1 | 2.13 |
| Cc1nn(C)c(C(=O)N2CCN(C(=O)c3ccco3)CC2)c1[N+](=O)[O-] | 8.95 |
| O=C(c1ccc2c(c1)OCO2)C1CCCN(C(=O)Nc2ccc(F)cc2F)C1 (stereo not shown) | -30 |
| Cc1ccc(NS(=O)(=O)c2cc([N+](=O)[O-])ccc2NNC(=S)Nc2cccc(Cl)c2)c(C)c1 | 26 |
